Data published in PubChem BioAssay AID1259417 (TB Discovery Research, Infectious Disease Research Institute, 2018).
The campaign covered roughly 1,100 compounds. About 760 (69%) were called active. How the calls were made is not given here. So high a share suggests a set chosen from earlier hits. The list shows a part of the results.

Test: M. tuberculosis growth inhibition, HTS (AID 1259417);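 further: bacteria grown with compound for 5 days at 37 °C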
Settings: stronger effect = higher value, concentration not given here
[1] = M. tuberculosis DsRed fluorescence growth inhibition
[2] = M. tuberculosis growth inhibition

For `O=c1cc(Cc2ccccc2)nc2c(-c3ccccc3)c[nH]n12`, the inhibition [1] was 93% (active) and the inhibition [2] was 96.9%.
In the case of `CCOC(=O)COc1ccc(S(=O)(=O)N2CCC(C)CC2)cc1`, the inhibition [1] is reported as 72.7% (active) and the inhibition [2] is reported as 91.2%.
In the case of `CCCCc1cc(=O)oc2cc(OCC(=O)OCc3ccccc3)c(Cl)cc12`, the inhibition [1] is reported as 33.1% (active) and the inhibition [2] is reported as 73.7%.
With `Cc1cc2ncn(Cc3ccc(C(C)C)cc3)c2cc1C` the inhibition [1] was 90.4% (active) and the inhibition [2] was 98.3%.
With `Cc1cc(NC(=O)CSc2nnnn2-c2ccccc2C)no1` the inhibition [1] was 56.3% (active) and the inhibition [2] was 88.3%.
With `COC(=O)COc1cccc(NC(=O)c2ccc(Cl)cc2)c1` the inhibition [1] was 50% (active) and the inhibition [2] was 72.5%.
For `O=C(Cn1nc(CNc2ccc(Cl)cc2)[n+]2c1CCCCC2)c1ccc(Br)cc1`, the inhibition [1] was 92.9% (active) and the inhibition [2] was 94.4%.
In the case of `c1ccc(CC2CCN(c3nc4ccccc4n4cnnc34)CC2)cc1`, the inhibition [1] is reported as 57.6% (active) and the inhibition [2] is reported as 39.3%.
For `CCOc1ccc(NC(=O)CSc2nnc(Cc3ccc(OC)cc3)o2)cc1`, the inhibition [1] was 3.01% (inactive) and the inhibition [2] was 2.07%.
With `COc1ccccc1-c1coc2cc(OCC(=O)OCc3ccccc3)ccc2c1=O` the inhibition [1] was 36.9% (active) and the inhibition [2] was 64.7%.
For `Cc1ccc(C(=O)NCCSC(C)(C)C)cc1[N+](=O)[O-]`, the inhibition [1] was -1.92% (inactive) and the inhibition [2] was -26.5%.
With `Cc1nc2ccc(C(=O)OCc3nnc(-c4ccccc4)o3)cc2nc1C` the inhibition [1] was -4.41% (inactive) and the inhibition [2] was 0.442%.
With `CCc1ccc(OCC(=O)Nc2ccc(N3CCN(C(=O)c4cccs4)CC3)c(Cl)c2)cc1` the inhibition [1] was 0.597% (inactive) and the inhibition [2] was -20.3%.
In the case of `COc1ccccc1-c1coc2cc(OCC(=O)OC3CCCCC3)ccc2c1=O`, the inhibition [1] is reported as 40.7% (active) and the inhibition [2] is reported as 66.9%.
For `N#Cc1ccc(-c2ccc(OCC(N)=O)cc2)cc1`, the inhibition [1] was 17.9% (active) and the inhibition [2] was 86.6%.
For `O=C1c2cccc3cccc(c23)C(=O)N1CCN1CCN(CC(O)COCc2ccc(Cl)cc2)CC1` (stereo not drawn), the inhibition [1] was -12% (inactive) and the inhibition [2] was -24.9%.
With `O=C(Nc1sc2c(c1C(=O)NCc1ccco1)CCC2)c1ccccc1[N+](=O)[O-]` the inhibition [1] was 3.29% (inactive) and the inhibition [2] was -5.87%.
In the case of `COC(=O)COc1ccc(NC(=O)c2ccccc2F)cc1`, the inhibition [1] is reported as 77.8% (active) and the inhibition [2] is reported as 78.9%.
With `COC(=O)c1cc(NC(=O)CC23CC4CC(CC(C4)C2)C3)cc(C(=O)OC)c1` the inhibition [1] was 11.6% (inactive) and the inhibition [2] was -29%.
With `CC(=N/N=C1\NC(=O)C(Cc2ccc(F)cc2)S1)c1ccc(Cl)cc1` (stereo not drawn) the inhibition [1] was 8.19% (inactive) and the inhibition [2] was -27.8%.
For `CC(Nc1nc(N2CCCCC2)nc2ccccc12)c1ccccc1` (stereo not drawn), the inhibition [1] was 98.6% (active) and the inhibition [2] was 98.9%.
For `COC(=O)COc1ccc(NC(=O)c2ccc(-c3ccccc3)cc2)cc1`, the inhibition [1] was 99.4% (active) and the inhibition [2] was 100%.
In the case of `COc1cc(NC(=O)CC23CC4CC(CC(C4)C2)C3)ccc1NC(=O)c1ccco1`, the inhibition [1] is reported as -10.9% (inactive) and the inhibition [2] is reported as -3.8%.
For `COc1ccc(C(=O)CCN2CCCC(C)C2)cc1` (stereo not drawn), the inhibition [1] was 13.2% (inactive) and the inhibition [2] was 13.2%.
